About 83,000 compounds went through this panel and 20% of them were active in at least one assay; those are over-represented in the sample as a whole.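 Each cell line was grown in a 96-well plate and treated with one concentration of compound for 48 hours. Values below 10 were considered active.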 Active and inactive are the calls of the source.
Experiments:
Assay in all cases: NCI-60 one-dose screen, 48 h (100 = growth as untreated, 0 = no growth, -100 = all killed)
Conditions in all cases: 10 µM unless noted
SR leukemia = test system: SR leukemia
RPMI-8226 leukemia = test system: RPMI-8226 leukemia
OVCAR-8 ovarian = test system: OVCAR-8 ovarian
OVCAR-5 ovarian = test system: OVCAR-5 ovarian
OVCAR-4 ovarian = test system: OVCAR-4 ovarian
SK-OV-3 ovarian = test system: SK-OV-3 ovarian
IGROV1 ovarian = test system: IGROV1 ovarian
OVCAR-3 ovarian = test system: OVCAR-3 ovarian
HS 578T breast = test system: HS 578T breast
NCI/ADR-RES ovarian = test system: NCI/ADR-RES ovarian
T-47D breast = test system: T-47D breast
BT-549 breast = test system: BT-549 breast
MDA-MB-435 melanoma = test system: MDA-MB-435 melanoma
SW-620 colon = test system: SW-620 colon
MCF7 breast = test system: MCF7 breast
HCT-116 colon = test system: HCT-116 colon
HCC-2998 colon = test system: HCC-2998 colon
KM12 colon = test system: KM12 colon

Measured: growth

Oc1c(CN2CCCC2)cc(COCc2ccccc2)c2cccnc12
active: OVCAR-8 ovarian 9.92% | SK-OV-3 ovarian -4.92% | NCI/ADR-RES ovarian -7.48% | T-47D breast 5.66% | MCF7 breast 10% | HCT-116 colon 9.16%
inactive: SR leukemia 12.4% | RPMI-8226 leukemia 16.7% | OVCAR-5 ovarian 43.1% | OVCAR-4 ovarian 14.3% | IGROV1 ovarian 16.4% | OVCAR-3 ovarian 18.1% | HS 578T breast 64.5% | BT-549 breast 27.2% | MDA-MB-435 melanoma 33.5% | SW-620 colon 22.3% | HCC-2998 colon 49.7% | KM12 colon 28.7%

COc1ccc(/C(C)=C(\c2ccc(Cl)cc2)c2ccc(OCCN3CCCC3)cc2)cc1
active: SR leukemia -21.6% | RPMI-8226 leukemia -20.3%
inactive: OVCAR-8 ovarian 51.6% | OVCAR-5 ovarian 64.7% | OVCAR-4 ovarian 63.5% | SK-OV-3 ovarian 82.9% | IGROV1 ovarian 48.9% | OVCAR-3 ovarian 63.7% | HS 578T breast 51.5% | NCI/ADR-RES ovarian 70.6% | T-47D breast 45.9% | BT-549 breast 57.9% | MDA-MB-435 melanoma 39.2% | SW-620 colon 25.1% | MCF7 breast 13% | HCT-116 colon 23.6% | HCC-2998 colon 87% | KM12 colon 24.5%

C=C1C(=O)O[C@H]2[C@H]1CC/C(COC(=O)NCCCCCCCCNC(=O)OC/C1=C/CC[C@@]3(C)O[C@H]3[C@H]3OC(=O)C(=C)[C@@H]3CC1)=C\CC[C@@]1(C)O[C@@H]21
inactive: SK-OV-3 ovarian 34.4% | HS 578T breast 17.4% | NCI/ADR-RES ovarian 43.9%
active: SR leukemia -37.6% | RPMI-8226 leukemia -42.8% | OVCAR-8 ovarian -51.2% | OVCAR-5 ovarian -79.6% | OVCAR-4 ovarian -82.9% | IGROV1 ovarian -74.3% | OVCAR-3 ovarian -94.1% | T-47D breast -45.7% | BT-549 breast -88.2% | MDA-MB-435 melanoma -89.9% | SW-620 colon -74.7% | MCF7 breast -55.2% | HCT-116 colon -79.2% | HCC-2998 colon -65.5% | KM12 colon -43.9%

COC(=O)C1=C(C(=O)Nc2cccnc2)C2OC1(C(Cc1ccccc1)Oc1ccccc1)C1OC21 (configuration not stated)
inactive: OVCAR-8 ovarian 86.4% | OVCAR-5 ovarian 79.7% | OVCAR-4 ovarian 75% | SK-OV-3 ovarian 98.3% | IGROV1 ovarian 77.7% | HS 578T breast 101% | NCI/ADR-RES ovarian 103% | BT-549 breast 61.5% | MDA-MB-435 melanoma 77.8% | MCF7 breast 24.9% | HCC-2998 colon 105% | KM12 colon 96.8%
active: SR leukemia -23.7% | RPMI-8226 leukemia -11.8% | OVCAR-3 ovarian -53.5% | T-47D breast -46.7% | SW-620 colon -64.9% | HCT-116 colon -46.3%

O=C(/C=C/C12c3ccccc3C(c3ccccc31)C1C(=O)NC(=O)C12)c1ccc(F)cc1 (configuration not stated)
inactive: OVCAR-5 ovarian 28% | OVCAR-4 ovarian 30.3% | IGROV1 ovarian 13.2% | HS 578T breast 23.7% | T-47D breast 12.2% | MCF7 breast 11.8% | HCC-2998 colon 10.9%
active: SR leukemia 0.421% | RPMI-8226 leukemia -24% | OVCAR-8 ovarian -64.2% | SK-OV-3 ovarian -1.75% | OVCAR-3 ovarian -10.1% | NCI/ADR-RES ovarian 5.4% | BT-549 breast 2.77% | MDA-MB-435 melanoma -12.8% | SW-620 colon 4.25% | HCT-116 colon -18.6% | KM12 colon 8.33%

COc1cc2c(/C=C3\C(=O)Nc4ccccc43)c(C(=O)O)[nH]c2cc1C
active: IGROV1 ovarian -10%
inactive: SR leukemia 91.3% | RPMI-8226 leukemia 87% | OVCAR-8 ovarian 103% | OVCAR-5 ovarian 59.1% | OVCAR-4 ovarian 95.3% | SK-OV-3 ovarian 129% | OVCAR-3 ovarian 108% | HS 578T breast 137% | NCI/ADR-RES ovarian 84.1% | T-47D breast 113% | BT-549 breast 102% | MDA-MB-435 melanoma 105% | SW-620 colon 120% | MCF7 breast 72% | HCT-116 colon 96.5% | HCC-2998 colon 103% | KM12 colon 99.8%

N#C/C(=C\c1ccc(Cl)cc1Cl)C(=O)Nc1ncc(Cc2ccc(Cl)c(Cl)c2)s1
inactive: SR leukemia 59.6% | RPMI-8226 leukemia 92.9% | OVCAR-8 ovarian 91.6% | OVCAR-5 ovarian 71.5% | OVCAR-4 ovarian 82.8% | SK-OV-3 ovarian 96.6% | IGROV1 ovarian 85.6% | OVCAR-3 ovarian 98.9% | HS 578T breast 94.3% | NCI/ADR-RES ovarian 83.2% | T-47D breast 58.5% | BT-549 breast 111% | MDA-MB-435 melanoma 60.8% | SW-620 colon 62.6% | MCF7 breast 84% | HCT-116 colon 78.5% | HCC-2998 colon 87% | KM12 colon 80.1%

COc1cc(C#Cc2ccc(=O)oc2C#Cc2ccccc2)cc(OC)c1OC
active: SR leukemia 3.75% | SW-620 colon 8.07% | HCT-116 colon -32.2%
inactive: RPMI-8226 leukemia 49.2% | OVCAR-8 ovarian 89.4% | OVCAR-5 ovarian 75.8% | OVCAR-4 ovarian 96.9% | SK-OV-3 ovarian 101% | IGROV1 ovarian 67.4% | OVCAR-3 ovarian 29.9% | HS 578T breast 84.8% | NCI/ADR-RES ovarian 89.7% | T-47D breast 27.6% | BT-549 breast 57.6% | MDA-MB-435 melanoma 96% | MCF7 breast 44.6% | HCC-2998 colon 29.1% | KM12 colon 82.7%

O=C(c1ccc(F)c(Cl)c1)N1c2ccccc2Sc2ccccc21
inactive: SR leukemia 34% | RPMI-8226 leukemia 52.6% | OVCAR-8 ovarian 89.9% | OVCAR-5 ovarian 87.3% | OVCAR-4 ovarian 80.1% | SK-OV-3 ovarian 89.2% | IGROV1 ovarian 71.2% | OVCAR-3 ovarian 63.2% | HS 578T breast 79.3% | NCI/ADR-RES ovarian 39.8% | T-47D breast 61% | BT-549 breast 57.6% | SW-620 colon 33.9% | MCF7 breast 51.2% | HCT-116 colon 31.4% | HCC-2998 colon 62.3% | KM12 colon 39.6%
active: MDA-MB-435 melanoma 8.14%

From PubChem BioAssay (NCI)
